Screening data: PubChem BioAssay, National Center for Advancing Translational Sciences (NCATS)
The list is not random: actives were taken first. Their share in the collection is about 12%.
BAZ2B inh – inhibitors of human BAZ2B bromodomain; AID 504333; AlphaScreen BAZ2B-H3K14Ac peptide displacement; Q9UIF8; 360,000 tested, 4.4% active; Potency, µM (top dose mostly 114 µM), for inactives: at the highest dose activity change, negative = inhibition, most hits filed as inhibitors; further: potency means the concentration at half of the fitted maximal effect; on the % scale 0 is the no-effect control and ±100 the full control effect; nearly all actives have a fitted effect of over 60% in size
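AlphaScreen luminescence quantifies BAZ2B engagement of H3K14Ac peptide; the protein and biotinylated peptide are both at 50 nM final, buffer PBS pH 7.4 with 0.01% Tween-20, all steps at room temperature.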
JMJD2A Tudor inh – JMJD2A Tudor domain (human) inhibition | O75164 | AlphaScreen JMJD2A-Tudor / H3K4me3 peptide binding | Potency, µM (series often up to 114 µM), inactives show top-dose activity change, negative = inhibition, most hits filed as inhibitors | 390,000 tested, 4.4% active | AID 504339; further: potency means the concentration at half of the fitted maximal effect; on the % scale 0 is the no-effect control and ±100 the full control effect; nearly all actives have a fitted effect of over 50% in size
PLK1 PBD inh – PLK1 (human) polo-box domain binding inhibition. P53350. Potency, µM, inactives show max response, negative = inhibition, actives largely listed as inhibitors. 360,000 tested, 2.8% active. Plk1 PBD binding of FITC phosphopeptide, fluorescence polarization. AID 720504; further: potency means the concentration at half of the fitted maximal effect; series mostly up to about 57 µM; on the % scale 0 is the no-effect control and ±100 the full control effect; nearly all actives have a fitted effect of over 65% in size
G9a inh – inhibitors of human histone lysine methyltransferase G9a; Q96KQ7; G9a H3K9 monomethylation, AlphaScreen, 2 h; Potency, µM (titrated, usually from 102 µM), for inactives: at the top dose activity, negative = inhibition, usual class: inhibitors; 350,000 tested, 8.8% active; AID 504332; further: potency means the concentration at half of the fitted maximal effect; on the % scale 0 is the no-effect control and ±100 the full control effect; nearly all actives have a fitted effect of over 75% in size
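AlphaScreen detection with an anti-monomethyl H3K9 antibody quantified product after a 2 h room-temperature reaction containing 500 nM biotinylated H3K9 peptide, 20 µM SAM and 20 nM enzyme, which had been preincubated 15 min with compound.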
PI5P4Ka inh – PI5P4K alpha (human) kinase inhibition; P48426; PI5P4Kalpha enzyme, ADP-Glo luminescence, 60 min; hits give low values; max response, %; 330,000 tested, 1.2% active; active means max response of -50% or lower; inconclusive means between -30% and -50%; inactive means -30% or higher; further: value at the top dose of about 77 µM; on the % scale 0 is the no-effect control and ±100 the full control effect
Target sequence (P48426 whole entry, looked up): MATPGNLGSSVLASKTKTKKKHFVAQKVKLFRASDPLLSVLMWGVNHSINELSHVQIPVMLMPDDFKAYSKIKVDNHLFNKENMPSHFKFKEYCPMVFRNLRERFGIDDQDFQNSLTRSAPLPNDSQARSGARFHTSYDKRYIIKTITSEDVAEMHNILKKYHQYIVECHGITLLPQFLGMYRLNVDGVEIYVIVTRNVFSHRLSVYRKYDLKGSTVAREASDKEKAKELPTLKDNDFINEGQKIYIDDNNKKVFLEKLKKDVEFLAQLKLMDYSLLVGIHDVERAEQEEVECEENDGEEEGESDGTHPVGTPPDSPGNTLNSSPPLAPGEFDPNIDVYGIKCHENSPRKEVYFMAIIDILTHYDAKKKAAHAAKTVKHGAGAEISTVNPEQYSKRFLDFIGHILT
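Enzyme plus substrate dispensed, test compounds pinned in, then ATP (5 microM final) added. After 60 min at RT, ADP-Glo reagent 1 for 45 min and reagent 2 for 30 min preceded luminescence imaging.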
HP1b binding inh – blocks HP1-beta chromodomain binding to methylated histone tails | P83916 | AlphaScreen HP1-beta / biotin-H3K9me3 peptide binding | Potency, µM (top dose mostly 114 µM), without a hit: at the highest dose activity change, negative = inhibition, actives largely listed as inhibitors | 390,000 tested, 0.56% active | AID 540317; further: potency means the concentration at half of the fitted maximal effect; nearly all actives have a fitted effect of over 70% in size
Target sequence (P83916 whole entry, looked up): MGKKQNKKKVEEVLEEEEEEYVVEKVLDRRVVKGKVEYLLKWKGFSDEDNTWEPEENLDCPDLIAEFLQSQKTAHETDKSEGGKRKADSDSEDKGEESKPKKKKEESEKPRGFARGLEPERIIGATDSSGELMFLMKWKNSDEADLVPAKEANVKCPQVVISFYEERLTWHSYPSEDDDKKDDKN
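AlphaScreen: HP1-beta (50 nM) preformed 30 min with biotin-H3(1-18)K9me3 peptide (50 nM) in PBS pH 7.4, 0.01% Tween-20. Compound added for 30 min at RT, then streptavidin donor/nickel chelate acceptor beads (10 ug/mL) for 30 min.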
* hit, by the source's call; ? = inconclusive; · = no result shown; [ ] = remark or other dose. Unless noted, the call rests on the fitted dose curve; in most records, active means well fitted curve in the direction sought with a large enough effect; inconclusive means small, poorly fitted or top-dose-only effect, or another doubt; inactive means no such curve, though single readings can be large; an effect the other way counts as inactive or inconclusive.

SMILES	BAZ2B inh	JMJD2A Tudor inh	PLK1 PBD inh	G9a inh	PI5P4Ka inh	HP1b binding inh
COc1ccc(N2Nc3n[nH]c(N)c3N2)cc1	-34.7%	?	-0.4%	7.94µM*	-18.7	-1.8%
O=C(O)c1ccccc1-c1ccc(C(F)(F)F)cc1	·	·	·	0.9%[12.7 µM]	·	·
O=C(Nn1c(O)c(C=C2N=c3ccccc3=N2)sc1=S)c1ccccc1	-28.7%	-33.8%	-4.1%	1.41µM*	·	-0.2%
N#Cc1cccc(S(=O)(=O)N2CCN(S(=O)(=O)c3ccc4c(c3)OCCO4)CC2)c1	·	-7.5%	·	·	·	9.2%[57 µM]
Oc1c(Br)cc(Br)cc1CNc1cnc2ccccc2c1	?	?	-16.9%	·	6.5	4.9%
Cc1c(NC2=C(Cl)C(=O)N(c3ccccc3Cl)C2=O)c(=O)n(-c2ccccc2)n1C	-38.0%	?	?	39.8µM*	-8.9	1.7%
CCN1CCN(Cc2c(O)ccc3c(=O)c(Oc4ccccc4Cl)c(C(F)(F)F)oc23)CC1	-0.6%	-3.4%	·	4.6%[59 µM]	·	27.4%
O=C(NN1C(=O)/C(=C/c2cc([N+](=O)[O-])ccc2O)SC1=S)c1ccccc1O	5.62µM*	·	·	-18.3%[2.33 µM]	·	·
CC(=O)N1c2ccc(S(=O)(=O)NCC3CCC(C(=O)Nc4cccc(C)n4)CC3)cc2CC1C (stereo not drawn)	-38.8%	-29.0%	?	14.6%	-10.8	-14.6%
O=C(O)CCC(=O)Nc1ccc(SSc2ccc(NC(=O)CCC(=O)O)cc2)cc1	-1.3%	?	0.947µM*	?	-6.9	29.9%
CCNc1nc(NCC)nc(N/N=C/c2ccc([N+](=O)[O-])o2)n1	?	-27.1%	2.2%	1.78µM*	-2.5	11.2%
CC(=O)N1CCN(c2ccc(NS(=O)(=O)c3ccc(C)cc3)cc2)CC1	-15.3%	-26.1%	1.4%	44.7µM*	8.8	8.8%
O=C(Cc1ccsc1)NNC(=O)c1cccc(Cl)c1	-13.8%	-19.9%	-16.4%	·	0.7	35.2%
O=C(Oc1cccc2cccnc12)c1cccc(N2C(=O)C3C4CCC(C4)C3C2=O)c1 (stereo not drawn)	10µM*	70.8µM*	-20.8%	0.794µM*	-14.1	-4.4%
N#C/C(=C\c1c(Cl)cccc1Cl)c1nc2ccccc2o1	-30.3%	-35.1%	0.423µM*	-7.0%[59 µM]	3.8	-23.3%
COc1ccccc1OCC(=O)Nc1nc(C)c(C)s1	-2.8%	-20.9%	-8.6%	-3.1%	-3.3	7.2%
CN(CP(=O)(O)C(O)c1ccccc1)S(C)(=O)=O (stereo not drawn)	-3.7%	?	0.0%	?	-4.8	27.0%
C/C(Cl)=C/Cn1c(SCC(C)C)nc2c1c(=O)[nH]c(=O)n2C	7.6%	8.7%	-15.6%	50.1µM*	-7.4	10.1%
Cc1ccccc1N1CCN(C2CCCN(C(=O)c3ccc(Cl)s3)C2)CC1 (stereo not drawn)	-35.4%	-16.1%	2.3%	-15.0%	1.7	6.4%
Cc1ccc(SSc2cc(C)ccc2N)c(N)c1	50.1µM*	7.94µM*	0.336µM*	?	-81.2*	14.1µM*
COc1cccc(CNc2ccc(C)c(Cl)c2)c1	-2.1%	-1.4%	-4.5%	·	8.5	54.8%
O=c1c2ccccc2nc(-c2cccs2)n1-c1cccc2ccccc12	-12.5%	-17.7%	-0.2%	?	3.1	12.2%
COc1ccc(CNc2ccc3c(c2)nc(C)n3C)cc1OC	-19.6%	-13.8%	-3.0%	39.8µM*	0.5	14.8%
COc1ccc(Nc2c3c(nc4ccccc24)CCC3)c(OC)c1	0.1%	-12.5%	4.9%	0.5%[2.33 µM]	3.2	13.6%
COc1ccc(CC(=O)Nc2nc(-c3ccc(OC)c(OC)c3)cs2)cc1OC	?	?	-2.8%	-16.8%	-5.7	-19.8%
SMILES	BAZ2B inh	JMJD2A Tudor inh	PLK1 PBD inh	G9a inh	PI5P4Ka inh	HP1b binding inh
O=C(CNCC1CCCO1)N1CCCc2ccccc21 (stereo not drawn)	56.2µM*	3.98µM*	-6.1%	?	·	?
CCCCN(CCCC)Cc1cc(=O)oc2ccc3ccccc3c12	·	·	-6.2%	·	7.3	·
CC(=O)Nc1ccc(SCC(=O)c2ccc(Br)s2)cc1	50.1µM*	?	4.74µM*	22.4µM*	-23.9	?
C[n+]1ccccc1N1CCN(c2ccccc2Cl)CC1	-13.7%	79.4µM*	26.7µM*	3.98µM*	-9.9	-1.2%
CCN(CC)C(=O)C1=C(C)N(Cc2ccc(C(C)(C)C)cc2)C(=O)C(CC(=O)NCc2cccs2)C1 (stereo not drawn)	·	·	-8.8%	·	-4.3	·
CCOC(=O)C1=C(N)Oc2cc(O)ccc2C1c1ccc([N+](=O)[O-])cc1 (stereo not drawn)	?	50.1µM*	-5.4%	39.8µM*	-4.9	-19.3%
Cc1ccc(NS(=O)(=O)c2ccc(N3C(=O)CCC3=O)cc2)cc1	-0.3%	30.2%	-6.1%	50.1µM*	-0.7	29.5%
CCn1c(SCC(=O)N2CCCC2)nc2ccccc21	·	5.1%	2.7%	4.2%	-0.1	31.8%
Cc1cc(S(=O)(=O)Nc2ccc3oc4c(c3c2)CCCC4)ccc1Cl	-31.6%	-12.8%	·	?	·	42.9%
Clc1ccc(N2CCN(Cc3c[nH]c4ncccc34)CC2)cc1	5.9%	?	-8.8%	-29.1%[59 µM]	-1.4	11.9%
COc1ccc(N2CCN(C(=O)COc3cccc4ccccc34)CC2)cc1	11.2µM*	31.6µM*	-3.1%	·	-1.3	?
O=[N+]([O-])c1cccnc1NCCNc1ncc(C(F)(F)F)cc1Cl	?	?	-2.3%	?	27.6	-16.4%
O=C(Cc1ccc(-n2cccc2)cc1)NC1CCCCC1	3.8%	-15.0%	0.3%	-29.3%	-25.3	-1.4%
O=[S+]([O-])(c1ccc(-c2ccccc2)cc1)N1CCN([S+](=O)([O-])c2ccc3c(c2)OCCO3)CC1	·	-14.4%	·	·	·	·
CCOc1ccc(N2CC(=O)N/C2=N\c2nc(C)cc(C)n2)cc1	-5.4%	?	-0.2%	56.2µM*	4.5	25.4%
CC(=O)C1=C(C)NC(SCC(N)=O)=C(C#N)C1c1ccco1 (stereo not drawn)	?	-15.2%	-1.3%	?	-3.7	33.1%
Cc1ccc(S(=O)(=O)Nc2ccc(N3CCOCC3)cc2)cc1	56.2µM*	-17.2%	-0.6%	79.4µM*	·	16.6%
CC(C)C[C@H]1CNC(=O)C(=O)N1C[C@@H]1CCCN1C[C@H](Cc1ccc(O)cc1)N1C[C@H](Cc2ccccc2)N(CC2CCCCC2)C(=O)C1=O	·	·	-8.3%	·	-3.6	·
COc1cccc(OCCNCc2ccccc2)c1	?	6.31µM*	16.8µM*	7.94µM*	-20.5	-3.4%
CC1=C([N+](=O)[O-])C(c2ccc3c(c2)OCO3)N(C)C(=O)N1C (stereo not drawn)	-37.1%	?	8.44µM*	7.9%[59 µM]	?	22.4%
